# In ChEMBL document CHEMBL3988442, “University of Dundee, Small-Polar-MMV Screening Library” (2021):
# Molecular target: AMP-activated protein kinase, AMPK (Homo sapiens) (UniProt P54646+O43741+P54619+Q9UGJ0+Q9Y478+Q13131+Q9UGI9)
# Experiment: AMP-dependent Kinase enzyme assay. An in vitro enzyme assay that detects ADP turnover that is directly proportional to AMPK activity. This uses naive AMPK that is activated during the assay with MK-8722
# Assay type: functional
# Parameters: scale not given: direction of the effect not stated beside the values
# Details: 30 µM
row,SMILES,Percent Effect [%]
1,Cc1nnc(CN(C)CC(=O)NCCc2ccc(F)cc2)n1C,5.73
2,Cc1nc(C)c(C(=O)N2CCCc3c(F)cccc32)o1,-0.713
3,CC(C)c1ccc(/C=C/CC(=O)NC2CCN(C(N)=O)CC2)cc1,-2.39
4,COCCNc1ccc(CC2CCCN(C3CCCC3)C2)nn1 (stereo not given),4.32
5,CN1CCCC(c2nccnc2-c2cccc(C(F)(F)F)c2)C1 (stereo not given),26.4
6,Fc1cccc(CN2CCC[C@H](Cn3nnc(-c4ccccn4)n3)C2)c1,9.12
7,COc1cc(F)cc2sc(NC(=O)COCC3CCCO3)nc12 (stereo not given),1.22
8,Cc1nccc(CN2Cc3nccn3CC2c2ccccc2)n1 (stereo not given),15
9,CCc1nc(C)c(CN2CCOC(Cc3cccc4ccccc34)C2)[nH]1 (stereo not given),-0.756
10,Cc1noc(CCCC(=O)N2CSCC2C(=O)NCC2CC2)n1 (stereo not given),-0.369
11,CC1CCN(C(=O)CCN2Cc3ccccc3C[C@H]2C(N)=O)C1 (stereo not given in full),-7.65
12,CC(C)(C)CN(CCO)C(=O)Nc1cccc(N2CCNC2=O)c1,2.19
13,Cc1cc(N(C)C)nc(N2CCn3c(nnc3C3CC3)C2)n1,-2.99
14,Cc1cc(CNCC2(O)CCOCC2)ccc1Br,-7.22
15,CCOc1ccc(Cl)cc1CCNC(=O)Cn1ccccc1=O,16.7
16,Cc1nc(CN2CCCC2Cn2cccn2)nc2ccccc12 (stereo not given),-8.75
17,Cc1cc(N2CCOC(c3ccc(N(C)C)cn3)C2)nc(N)n1 (stereo not given),7.96
18,CCN(CCOC)C(=O)c1ccc2c(c1)nc(N1CC[C@H](O)C1)n2C,3.21
19,Cc1ncc(C(=O)N2CCCC2c2c(C)nn(C)c2C)s1 (stereo not given),1.37
20,CC(C)(CNC(=O)c1ccco1)CNC(=O)c1ccco1,-2.53

row,SMILES,Percent Effect [%]
1,O=C(c1nnn(-c2ccc(Cl)cc2)n1)N(CCO)Cc1ccccc1,3.07
2,COc1ccc(C(C)NCCc2ccc(NC(C)=O)cc2)cc1F (stereo not given),5.54
3,CC(NC(=O)Nc1ccc(-c2csnn2)cc1)C(=O)NC(C)(C)C (stereo not given),-8.32
4,CCOCCCNCc1cc(O)c2cc(C)ccc2n1,-9.04
5,N#Cc1cccc(N2CCCC(CO)(CCOc3ccccc3)C2)n1 (stereo not given),3.31
6,N#CC1(NC(=O)c2c(F)ccc(OC(F)F)c2F)CCOCC1,-2.32
7,CCN(CC)c1ncccc1CNCc1ccc(Cl)s1,-3.79
8,CCOCCC(=O)N1CCCC(c2cc(C(F)(F)F)[nH]n2)C1 (stereo not given),0.822
9,Cc1nc(C)n(CC2CCCN2c2ncnc3sccc23)n1 (stereo not given),1.91
10,NC(=O)c1csc(N2C[C@@H](CN3CCC(O)CC3)[C@@H](CO)C2)n1,-1.72
11,CC1(C)OC(=O)N(CCCOc2ccc(F)cc2)C1=O,-0.642
12,CCCN(CCc1ccccn1)C(=O)Cn1cnnn1,4.35
13,COC(=O)c1ccoc1CN(C1CC1)C1CCS(=O)(=O)C1 (stereo not given),7.17
14,O=C(Nc1ccc(F)cc1F)NC1(CO)CCOCC1,4.61
15,COc1cc(Cl)ccc1CNC(=O)N(C)C(C)CS(C)(=O)=O (stereo not given),-1.65
16,CCn1ncc(CN2CCC(c3ncc(Cl)cc3S(C)(=O)=O)CC2)c1C,6.21
17,Cc1cc(NC(=O)CN2CCN(C3CCCC3)C(=O)C2)nn1C,8.93
18,CC(c1nc(C2CC2)no1)N1CCc2c(ncn2C2CC2)C1 (stereo not given),11.4
19,COCCN(CC(F)F)c1cc(COC)nc2ncnn12,0.272
20,Fc1cccc(OC2CCN(CCn3cc4ccccc4n3)CC2)c1,7.33
